Hit rate of the full screen: of about 5,500 compounds, about 2,000 (36%) were called active. Inconclusive results (about 18%) are left out. This is one part of the list. Unmarked numbers belong to inactive results. Cut-off read from the data, not from the text of the source: active = normalized growth mostly below about 0.91 (no sharp cut-off); inconclusive = no clear call, values can overlap the other calls; inactive = mostly above about 0.92.
Assay: chemical genetic growth profiling, strain panel (AID 1159580);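 note: tested at 20 µM; growth read once vehicle control cultures reached saturation at 30 °C; 1 = growth at the plate median or of vehicle wells; lower values mean less growth of the strain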
Details: S. cerevisiae deletion strains, growth OD

## CCC(C)COC(=O)/C=C/c1ccc(N=Cc2ccc(OC)cc2)cc1 (stereo unspecified)
Locus YAR019C, strain CDC15, hits give low values
  normalized growth: 0.961
Locus YBL105C, strain PKC1, hits give low values
  normalized growth: 0.968
Locus YBR135W, strain CKS1, hits give low values
  normalized growth: 0.969
Locus YBR136W, strain MEC1, hits give low values
  normalized growth: 0.969
Locus YBR160W, strain CDC28, hits give low values
  normalized growth: 0.978
Locus YDL017W, strain CDC7, hits give low values
  normalized growth: 0.98
Locus YDL028C, strain MPS1, hits give low values
  normalized growth: 0.984
Locus YDL101C, strain DUN1, hits give low values
  normalized growth: 0.948
Locus YDL108W, strain KIN28, hits give low values
  normalized growth: 0.965
Locus YDL132W, strain cdc53, hits give low values
  normalized growth: 0.958
Locus YDL214C, strain PRR2, hits give low values
  normalized growth: 0.845
Locus YDR052C, strain DBF4, hits give low values
  normalized growth: 0.969
Locus YDR054C, strain cdc34, hits give low values
  normalized growth: 0.964
Locus YDR226W, strain ADK1, hits give low values
  normalized growth: 0.955
Locus YDR477W, strain SNF1, hits give low values
  normalized growth: 0.842
Locus YER123W, strain YCK3, hits give low values
  normalized growth: 0.743
Locus YER133W, strain GLC7, hits give low values
  normalized growth: 0.804
Locus YFL009W, strain cdc4, hits give low values
  normalized growth: 0.972
Locus YFL029C, strain CAK1, hits give low values
  normalized growth: 0.962
Locus YFR003C, strain YPI1, hits give low values
  normalized growth: 0.968
Locus YFR019W, strain FAB1, hits give low values
  normalized growth: 0.843
Locus YFR028C, strain CDC14, hits give low values
  normalized growth: 0.952
Locus YGR040W, strain KSS1, hits give low values
  normalized growth: 0.811
Locus YGR052W, strain FMP48, hits give low values
  normalized growth: 0.779
Locus YGR092W, strain DBF2, hits give low values
  normalized growth: 0.646
Locus YHR030C, strain SLT2, hits give low values
  normalized growth: 0.531 (active)
Locus YHR079C, strain IRE1, hits give low values
  normalized growth: 0.814
Locus YHR082C, strain KSP1, hits give low values
  normalized growth: 0.852
Locus YHR205W, strain SCH9, hits give low values
  normalized growth: 0.662
Locus YIL147C, strain SLN1, hits give low values
  normalized growth: 0.965
Locus YJL095W, strain BCK1, hits give low values
  normalized growth: 0.474 (active)
Locus YJL128C, strain PBS2, hits give low values
  normalized growth: 0.921
Locus YJL157C, strain FAR1, hits give low values
  normalized growth: 0.864
Locus YJR016C, strain ILV3, hits give low values
  normalized growth: 0.963
Locus YJR066W, strain TOR1 (second series), hits give low values
  normalized growth: 0.241 (active)
Locus YJR066W, strain TOR1, hits give low values
  normalized growth: 0.794
Locus YKL048C, strain ELM1, hits give low values
  normalized growth: 0.805
Locus YKL067W, strain YNK1, hits give low values
  normalized growth: 0.873
Locus YKL101W, strain HSL1, hits give low values
  normalized growth: 0.831
Locus YKL193C, strain SDS22, hits give low values
  normalized growth: 0.962
Locus YKL203C, strain TOR2, hits give low values
  normalized growth: 0.826
Locus YLR113W, strain HOG1, hits give low values
  normalized growth: 0.696 (active)
Locus YLR133W, strain CKI1, hits give low values
  normalized growth: 0.825
Locus YLR403W, strain SFP1, hits give low values
  normalized growth: 0.742
Locus YML070W, strain DAK1, hits give low values
  normalized growth: 0.814
Locus YMR001C, strain CDC5, hits give low values
  normalized growth: 0.964
Locus YMR205C, strain PFK2 (second series), hits give low values
  normalized growth: 0.861
Locus YMR277W, strain FCP1, hits give low values
  normalized growth: 0.966
Locus YNL006W, strain LST8, hits give low values
  normalized growth: 0.972
Locus YNL020C, strain ARK1, hits give low values
  normalized growth: 0.836
Locus YNL161W, strain CBK1, hits give low values
  normalized growth: 0.97
Locus YNL183C, strain NPR1, hits give low values
  normalized growth: 0.795
Locus YNL207W, strain RIO2, hits give low values
  normalized growth: 0.947
Locus YNL222W, strain SSU72, hits give low values
  normalized growth: 0.972
Locus YNL307C, strain MCK1 (second series), hits give low values
  normalized growth: 0.783
Locus YOL078W, strain AVO1, hits give low values
  normalized growth: 0.958
Locus YOL136C, strain PFK27, hits give low values
  normalized growth: 0.755
Locus YOR061W, strain CKA2, hits give low values
  normalized growth: 0.803
Locus YOR119C, strain RIO1, hits give low values
  normalized growth: 0.816
Locus YOR231W, strain MKK1, hits give low values
  normalized growth: 0.785
Locus YOR329C, strain SCD5, hits give low values
  normalized growth: 0.975
Locus YPL031C, strain PHO85, hits give low values
  normalized growth: 0.819
Locus YPL153C, strain RAD53, hits give low values
  normalized growth: 0.83
Locus YPL204W, strain HRR25, hits give low values
  normalized growth: 0.719
Locus YPL209C, strain IPL1, hits give low values
  normalized growth: 0.959
Locus YPL256C, strain CLN2, hits give low values
  normalized growth: 0.798 (active)
Locus YPR025C, strain CCL1, hits give low values
  normalized growth: 0.968
Locus YPR106W, strain ISR1, hits give low values
  normalized growth: 0.951
Locus YPR111W, strain DBF20, hits give low values
  normalized growth: 0.944
Strain NNK1, hits give low values
  normalized growth: 0.941
Strain TSCII, hits give low values
  normalized growth: 0.95

From PubChem BioAssay AID1159580 (chemical genetic matrix, 2015)
